Source: PubChem
Sfp PPTase inh – inhibitors of Bacillus subtilis Sfp phosphopantetheinyl transferase; Biochemical Sfp PPTase activity, qHTS; Potency, µM, actives largely listed as inhibitors; 310,000 tested, 3.5% active; AID 1490; Q9F4F7;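 further: the enzyme is Sfp with the accession as filed and its product quenches rhodamine fluorescence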
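Reaction rates are the 30-min fluorescence difference (ex 525, em 598 nm) in wells containing 15 nM Sfp, 5 uM rhodamine-CoA and 12.5 uM BHQ-2-YbbR at pH 7.6 with 10 mM MgCl2.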
Tau FP inhib – blocks human tau fibril formation measured by polarization. K18 P301L tau heparin fibrillization, Alexa594 FP, 6 h. AID 1468. P10636. Potency, µM (doses to about 57.7 µM), hits mostly inhibitors. 280,000 tested, 0.39% active; further: nearly all actives have a fitted effect of over 55% in size
Target sequence (P10636 561-689 P618L limits assumed): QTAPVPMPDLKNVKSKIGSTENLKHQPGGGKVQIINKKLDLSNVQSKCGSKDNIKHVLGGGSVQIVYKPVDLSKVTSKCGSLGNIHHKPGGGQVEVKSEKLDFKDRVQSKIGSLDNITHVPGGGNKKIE
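Compound effects on tau fibrillization are measured by Alexa 594 fluorescence polarization (ex 555, em 632 nm). K18 P301L tau is used at 15 uM with 0.24 uM labeled tracer, and 20 uM heparin induces aggregation over 6 hr at 37 C.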
Tau ThT inhib – blocks human tau fibril formation measured by thioflavin T. P10636. recombinant tau K18 P301L, heparin-induced fibrillization, ThT fluorescence. Potency, µM (highest dose often 57.4 µM), usual class: inhibitors. 270,000 tested, 2.1% active; further: nearly all actives have a fitted effect of over 55% in size
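Heparin-induced (20 uM) aggregation of recombinant human K18 P301L tau, 15 uM unlabeled with 0.24 uM labeled, pH 7 acetate buffer, 6 hr at 37 C with compound. Fibrils quantified by 30 uM ThT fluorescence after 1 hr ambient incubation.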
G9a inh – G9a (human) methyltransferase inhibition | 350,000 tested, 8.8% active | G9a H3K9 monomethylation, AlphaScreen, 2 h | Q96KQ7 | Potency, µM (top dose mostly 102 µM), most hits filed as inhibitors; further: nearly all actives have a fitted effect of over 75% in size
Target sequence (Q96KQ7 913-1193 limits assumed): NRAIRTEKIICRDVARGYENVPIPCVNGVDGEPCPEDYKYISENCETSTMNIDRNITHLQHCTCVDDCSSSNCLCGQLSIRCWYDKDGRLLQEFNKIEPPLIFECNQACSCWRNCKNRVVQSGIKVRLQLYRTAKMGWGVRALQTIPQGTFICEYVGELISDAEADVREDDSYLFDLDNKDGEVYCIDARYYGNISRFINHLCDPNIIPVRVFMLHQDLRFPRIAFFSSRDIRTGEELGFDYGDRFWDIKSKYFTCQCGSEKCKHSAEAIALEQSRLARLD
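G9a (20 nM) preincubated 15 min RT with compounds, then 500 nM biotinylated H3K9 peptide and 20 uM SAM added; 2 h RT reaction. Monomethyl-H3K9 product detected by AlphaScreen with anti-H3K9me1 antibody, streptavidin donor and anti-rabbit IgG acceptor beads.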
Coupling enz – coupling enzyme interference in Giardia aldolase counter-screen; coupling enzyme system counterscreen, AmpLite Red fluorescence; activity change, negative = inhibition, % at 58.2 µM, hits read low; 290,000 tested, 0.67% active; AID 2472; in the data active means activity change below about -30%
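Coupling enzymes only (glyceraldehyde-3-phosphate) + compound, at 57.5 uM final, 10 min RT; add substrate/coupling/AmpLite Red mix, 20 min RT; fluorescence ex 525/em 598 nm. Actives flag coupling-system interference.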
Tau fluor cs – counter-screen for tau fibril formation inhibitors; 280,000 tested, 0.93% active; tau K18 P301L Alexa594 fluorescence, heparin fibrillization; Potency, µM (titrated, usually from 57.7 µM); AID 1463; further: nearly all actives have a fitted effect of over 55% in size
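Human tau K18 P301L (15 uM unlabeled, 0.24 uM Alexa 594-labeled) in 100 mM sodium acetate pH 7 with 20 uM heparin, 6 hr at 37 C. ThT 30 uM added, 1 hr ambient; Alexa 594 FP and total fluorescence read at 555/632 nm.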
Of the large screens only hits and unclear results are named; the others gave an inactive call; [ ] = dose if it differs, or a comment. The list is not random: actives were taken first. Their share in the collection is about 11%. Unless noted, the call rests on the fitted dose curve; in most records, active means well fitted curve in the direction sought with a large enough effect; inconclusive means small, poorly fitted or top-dose-only effect, or another doubt; inactive means no such curve, though single readings can be large; an effect the other way counts as inactive or inconclusive.

COc1cccc(CNC(=O)C(Cc2ccccc2)NS(=O)(=O)c2ccc3c(c2)oc(=O)n3C)c1 (centres undefined)	none (no result: Sfp PPTase inh, Coupling enz)
COCc1c(Br)c(C)nc2sc3c(=O)[nH]nnc3c12	G9a inh 35µM (no result: Tau FP inhib, Tau ThT inhib, Tau fluor cs)
CCCCN(C(=O)CSc1nncn1-c1ccccc1OC)c1c(N)n(Cc2ccccc2)c(=O)[nH]c1=O	G9a inh 56µM
C/C(CCN1CCc2nc(-c3ccccc3)c(-c3ccccc3)cc2C1)=N\OC[C@@H](O)COCc1ccco1	none (no result: G9a inh)
CCSC1=NC(=O)/C(=C2/C=Cc3ccccc3N2CC)S1	Sfp PPTase inh inconclusive, Tau ThT inhib 7.1µM, G9a inh inconclusive, Tau fluor cs inconclusive
O=C(CN1CCN(Cc2ccccc2)CC1)N/N=C\C=C/c1ccco1	Tau ThT inhib inconclusive, G9a inh inconclusive
COCCCNC(=O)c1ccc2c(=O)n(CC3CCCO3)c(=S)[nH]c2c1 (centres undefined)	none
COc1ccc(C(C(=O)NCc2ccccc2)N(Cc2cccnc2)C(=O)c2snc(C(N)=O)c2N)cc1OC (centres undefined)	none (no result: Tau FP inhib, Tau ThT inhib, Tau fluor cs)
CCCCCSc1nc2c(c(=O)[nH]c(=O)n2C)n1C	none
CCOc1ccc(OCC)c(NC(=O)c2cc(S(=O)(=O)N3CCCC3)cn2C)c1	none (no result: Sfp PPTase inh, Coupling enz)
CCOc1ccc(C2/C(=C(/O)c3ccc4c(c3)CC(C)O4)C(=O)C(=O)N2CCCn2ccnc2)cc1OCC (centres undefined)	none (no result: Tau FP inhib, Tau ThT inhib, Coupling enz, Tau fluor cs)
c1coc(-c2nc3nc4ccccc4nc3n2CC2CCCO2)c1 (centres undefined)	Sfp PPTase inh 79µM, G9a inh 50µM
O=C(O)c1ccc(CNCc2ccc(Cl)cc2)s1	none (no result: Sfp PPTase inh, Coupling enz)
Cc1ccc(NC(=S)N(Cc2ccc(Br)cc2)Cc2ccc(C(=O)O)cc2)cc1C	G9a inh 45µM
COc1ccc(O[C@H]2C=C[C@@H](c3ccccc3)O[C@@H]2CO/N=C(\C)CCN2CCc3nc(-c4ccccc4)c(-c4ccccc4)cc3C2)cc1	G9a inh 31.6µM
Nc1c(-c2ccccc2)sc2ccc3ccccc3[n+]12	Sfp PPTase inh 35µM, G9a inh 1µM (no result: Tau FP inhib, Tau ThT inhib, Coupling enz, Tau fluor cs)
CC(C)c1ccccc1NC(=S)N1CCN(Cc2ccc3c(c2)OCO3)CC1	none
CCN(CC)c1nc2cc(OC)ccc2cc1C#N	none
O=C1Nc2ccccc2S/C1=C/NCc1ccccc1Cl	Sfp PPTase inh 56µM, Tau ThT inhib inconclusive, G9a inh 32µM, Tau fluor cs inconclusive
Cc1nnc(SCC(=O)Nc2ccc(N3CCN(S(C)(=O)=O)CC3)cc2)o1	none (no result: Tau FP inhib, Tau ThT inhib, Tau fluor cs)
Cc1cc(CN2CCCC(CNC(=O)c3ccc(F)cc3)C2)cc(C)c1O (centres undefined)	G9a inh 79µM
CCc1ccc2[nH]c(O)c(N=Nc3nc(-c4ccccc4)cs3)c2c1	Tau ThT inhib 4.5µM, Tau fluor cs inconclusive
Nc1nc(Cl)nc2c1ncn2[C@@H]1O[C@H](CO)[C@H](O)[C@H]1O	none (no result: Sfp PPTase inh, Coupling enz)
C=CCn1cc(/C=N/NC(=O)COc2cccc3cccnc23)c2ccccc21	Sfp PPTase inh inconclusive, Tau ThT inhib inconclusive, G9a inh inconclusive
CCn1c(C)nc2cc(C(=O)N/N=C/c3ccc(O)c(O)c3O)ccc21	Sfp PPTase inh 2.2µM, Tau FP inhib 7.9µM, Tau ThT inhib 3.2µM, G9a inh 2µM, Coupling enz -53, Tau fluor cs inconclusive
COc1ccc(S(=O)(=O)Nc2nnc(C(C)C)s2)cc1	G9a inh inconclusive
COc1ccc(/C(N)=N/OC(=O)c2ccco2)cc1	none
Clc1cccc(OCCN2CCNCC2)c1	G9a inh 14µM
Cc1ccc(NS(=O)(=O)c2ccc3nc(-c4ccccc4)[nH]c3c2)c(Cl)c1	Tau FP inhib 14µM, Tau fluor cs inconclusive (no result: Sfp PPTase inh, Coupling enz)
CCOC(=O)N1CCN(Cc2ccccc2Cl)CC1	Sfp PPTase inh inconclusive, G9a inh 10µM
Cc1ccc(C)c(S(=O)(=O)N/N=C/c2ccc(F)cc2)c1	G9a inh 11µM
O=[N+]([O-])c1cccnc1N1CCN(c2ccc(F)cc2)CC1	Tau ThT inhib inconclusive, G9a inh 45µM
CCN(CCCNC(=O)c1cc(Nc2ccc(OC)cc2OC)nc2ccccc12)c1cccc(C)c1	Tau ThT inhib inconclusive, G9a inh inconclusive, Tau fluor cs 7.1µM[quencher] (no result: Sfp PPTase inh, Coupling enz)
